ClpP mod: qHTS Assay for Activators of ClpP. 340,000 tested, 1.9% active. AID 651965, 2013. purified B. subtilis ClpP, FRET peptide cleavage, 20 min. ATP-dependent Clp protease proteolytic subunit (Bacillus subtilis (strain 168)), P80244. Potency, µM (highest dose often 57.5 µM), for the others: top-dose activity change, negative = active; active means well fitted falling curve with a large enough effect; inconclusive means small, poorly fitted or top-dose-only effect; inactive means no such curve, though single readings can be large or run the other way; further: the source files actives as falling curves though it sought activators and does not explain the sign; nearly all actives have a fitted effect of over 65% in size
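Purified B. subtilis ClpP, 10 microg/mL final in Tris/HCl pH8 with KCl, BSA, glycerol and Tween-20, cleaved an Abz/nitrotyrosine-quenched decapeptide. Fluorescence (ex 320, em 430) was read at 0 and 20 min at room temperature. Delta was normalized to 5.8 microM ADEP and DMSO/no-enzyme controls.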
TDP1 block: TDP1 (human) enzyme inhibition | Q9NUW8 | recombinant TDP1, AlphaScreen DNA substrate cleavage | Potency, µM (titrated, usually from 130 µM), for the others: at the highest dose activity change, negative = inhibition, actives largely listed as inhibitors | 350,000 tested, 0.28% active; further: on the % scale 0 is the no-effect control and ±100 the full control effect; nearly all actives have a fitted effect of over 40% in size
Target sequence (Q9NUW8 whole entry, looked up): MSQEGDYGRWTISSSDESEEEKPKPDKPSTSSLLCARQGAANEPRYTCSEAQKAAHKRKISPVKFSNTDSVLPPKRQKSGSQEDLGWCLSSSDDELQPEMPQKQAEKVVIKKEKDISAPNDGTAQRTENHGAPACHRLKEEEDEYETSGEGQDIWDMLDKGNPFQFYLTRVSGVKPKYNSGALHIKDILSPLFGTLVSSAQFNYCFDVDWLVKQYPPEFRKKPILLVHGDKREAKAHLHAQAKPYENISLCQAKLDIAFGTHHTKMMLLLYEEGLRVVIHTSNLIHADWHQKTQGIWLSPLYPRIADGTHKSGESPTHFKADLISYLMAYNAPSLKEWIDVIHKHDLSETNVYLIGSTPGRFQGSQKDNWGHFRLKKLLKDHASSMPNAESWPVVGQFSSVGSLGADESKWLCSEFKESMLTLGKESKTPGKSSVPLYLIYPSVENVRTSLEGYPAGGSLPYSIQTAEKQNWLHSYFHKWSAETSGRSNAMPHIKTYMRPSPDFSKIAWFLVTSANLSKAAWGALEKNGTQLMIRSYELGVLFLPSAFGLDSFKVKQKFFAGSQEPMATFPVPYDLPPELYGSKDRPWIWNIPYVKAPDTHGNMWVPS
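E. coli-derived human Tdp1, 1 nM final. Cpd preinc 15 min RT; substrate 15 nM final, 5 min RT; AS bead mix 10 ug/ml final, 10 min RT. Signal loss = tyrosine-FITC cleavage. No-enzyme wells = max signal.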
TDP1 cell CPT: DT40-hTDP1 cell growth loss with CPT; 420,000 tested, 12% active; chicken DT40 Tdp1-/-;hTDP1 cells + 20 nM CPT, ATP luminescence, 48 h; Potency, µM (doses to about 46.2 µM), without a hit: at the highest dose activity change, negative = growth inhibition, actives largely listed as inhibitors; AID 686979; further: on the % scale 0 is the no-effect control and ±100 the full control effect; nearly all actives have a fitted effect of over 55% in size
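Chicken DT40 Tdp1-/- cells complemented with human TDP1, 400 cells/well, exposed to compounds plus 20 nM camptothecin for at least 48 h at 37 C; viability read as ATP content by CellTiter-Glo luminescence.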
TDP1 cell noCPT: qHTS for Inhibitors of human tyrosyl-DNA phosphodiesterase 1 (TDP1): qHTS in cells in absence of CPT | DT40 Tdp1-/- hTDP1 cells, no CPT, ATP luminescence, 48 h | Potency, µM (top dose mostly 46.2 µM), for the others: top-dose activity change, negative = growth inhibition, actives largely listed as inhibitors | 420,000 tested, 15% active | AID 686978, 2013; further: on the % scale 0 is the no-effect control and ±100 the full control effect; nearly all actives have a fitted effect of over 55% in size
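Luminescent ATP content (CellTiter-Glo) served as the growth readout. Knockout chicken DT40 cells expressing human TDP1 were exposed to compounds without camptothecin for a minimum 48 hr at 37 °C.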
The depositor's hits bear a star; ? = inconclusive; · = no result shown; [ ] = another dose, or the depositor's remark. Compounds with a hit are over-represented: about 17% of the library has one in this group of screens. Unless noted, the call rests on the fitted dose curve; in most records, active means well fitted curve in the direction sought with a large enough effect; inconclusive means small, poorly fitted or top-dose-only effect, or another doubt; inactive means no such curve, though single readings can be large; an effect the other way counts as inactive or inconclusive. Potency means the concentration at half of the fitted maximal effect.

SMILES	ClpP mod	TDP1 block	TDP1 cell CPT	TDP1 cell noCPT
Cc1cc(OCc2cc(C(=O)N(Cc3nccn3C)C(C)C)no2)cc(C)c1Cl	-1%	8%	16µM*	6.5µM*
CCOC(=O)c1noc2nc(C)n(CC(=O)NC(C)CC)c(=O)c12 (centres undefined)	-4%	7%	-9%	?
Cc1oc(-c2ccc(F)cc2)nc1CN1CCCC(C(=O)N2CCOCC2)C1 (centres undefined)	-3%	·	-27%	-2%
Cn1c(-c2nonc2N)nc2ccccc21	-2%	3%	1%	6%
C#CCn1c(=NC(=O)c2ccc(Br)s2)sc2cccc(OC)c21	5%	0%	?	21µM*
COc1ccc(Cl)cc1NC(=O)NCCc1c(C)nn(C)c1C	0%	-1%	?	16µM*
COCCCNC(=O)C1CCCN(c2nn3cc(-c4ccc(C)cc4)nc3s2)C1 (centres undefined)	2%	1%	?	?
C(#Cc1ccccc1)Cn1nnc2ccccc21	28µM*	-3%	-23%	-18%
CC(=O)N1c2ccc(S(=O)(=O)N3CCCC3C(=O)Nc3cccc(F)c3)cc2CC1C (centres undefined)	2%	·	16µM*	?
CCOC(=O)CCCCCNC(=O)c1ccc(F)cc1F	-1%	·	3%	0%
O=C(O)C1Cc2[nH]cnc2C(c2cccc([N+](=O)[O-])c2)N1 (centres undefined)	1%	2%	-6%	-16%
CCc1ccc(C2=C(C)C(N3CCC(C(=O)NCc4ccc(C)o4)CC3)=NS2(=O)=O)cc1	0%	5%	?	?
C[C@H]1CN([C@@H](C)CO)C(=O)c2cccc(NC(=O)C3CC3)c2O[C@H]1CN(C)Cc1ccc(C(F)(F)F)cc1	-2%	0%	-28%	?
CCCCCCN1C[C@H](O)[C@@H](n2cc(C3CC3)nn2)C[C@@H]1c1ccc(C)cc1	-1%	·	?	26µM*
COc1cccc(OCC(=O)NCCS(=O)(=O)N2CCN(c3ccccc3F)CC2)c1	-3%	-4%	?	?
COCCNc1nc(Nc2ccc(Cl)cc2F)c2sccc2n1	-25%	·	13µM*	16µM*
CC(=O)N1c2ccc(S(=O)(=O)NCC3CCC(C(=O)NC4CCCCC4)CC3)cc2CC1C (centres undefined)	2%	-14%	-19%	2.9µM*
CC(C)CNC(=S)N1CCC(C(=O)c2ccc3c(c2)OCCO3)CC1	-10%	-2%	?	23µM*
O=C(NC1CCCC1)c1ccc(CSc2nc3cccnc3n2Cc2cccc(F)c2)cc1	5%	1%	?	15µM*
Cn1c(=O)n(CCc2ccccc2)c(=O)c2c1nc1n2CCN1c1ccc(Cl)cc1	-21%	-5%	-7%	-13%
NC(=O)COC(=O)c1c2c(nc3ccccc13)CCCCC2	-15%	3%	-5%	0%
C=CCn1c(SCC(=O)Nc2nnc(CC)s2)nnc1-c1ccncc1	·	-5%	1%	-2%
O=C(COC(=O)c1ccc(Cl)nc1)Nc1ccc(S(=O)(=O)N2CCCC2)cc1	·	3%	-13%	0%
CN(CC(=O)Nc1ccccc1Cl)C(=O)c1cc2c(s1)CCCCC2	-2%	·	?	16µM*
CC(C)(C)c1ccc(S(=O)(=O)N2CCC(O)(c3ccc(Cl)cc3)CC2)cc1	0%	2%	?	18µM*
SMILES	ClpP mod	TDP1 block	TDP1 cell CPT	TDP1 cell noCPT
CCN(CC)C(=O)c1cccc(-c2csc(C(O)c3ccc(OC)cc3)n2)c1 (centres undefined)	-1%	·	16µM*	18µM*
CCCN1CCCc2cc(CN(CCCN3CCOCC3)C(=O)Nc3ccc(OCC)cc3)ccc21	-6%	0%	26µM*	?
CN1c2ccccc2C(=O)N2CCc3c([nH]c4ccccc34)C21 (centres undefined)	·	9%	·	·
COc1ccc(CCN=C(N)NS(=O)(=O)c2ccc(OC)c(OC)c2)cc1OC	-1%	2%	11%	6%
O=C(CCS(=O)(=O)c1nc(-c2cccs2)cc(C(F)(F)F)n1)Nc1ccc(OC(F)(F)F)cc1	-1%	6%	?	-24%
CCC/C=N/NC(=O)c1cc(-c2ccccc2)nc2ccccc12	-13%	5%	-10%	?
Clc1ccccc1-c1nnc(-c2cccnc2)o1	-2%	-2%	3%	?
CCc1ccc(C(=O)c2cn(CC(=O)Nc3ccc4c(c3)OCO4)c3ccc(OC)cc3c2=O)cc1	-6%	·	?	?
Nc1nc(COC(=O)c2ccco2)nc(Nc2ccccc2)n1	0%	·	-1%	1%
CC(OC(=O)CN1C(=O)C2CC=CCC2C1=O)C(=O)Nc1ccc(F)cc1Cl (centres undefined)	0%	1%	-4%	6%
CCCCOc1c(Br)cc(/C=C2\N=C(C)OC2=O)cc1OCC	-5%	2%	13µM*	?
Cc1cc(C(=O)COc2ccccc2Cl)c(C)n1-c1ccc2c(c1)OCO2	-1%	6%	?	6.5µM*
Cc1ccc2nc(CSc3nnc(NC(=O)c4ccc(C(C)(C)C)cc4)s3)cc(=O)n2c1	?	3%	-14%	0%
COc1ccc(OC2C(=O)N(Cc3ccc(F)cc3)C2c2cc(OC)c(OC)c(OC)c2)cc1 (centres undefined)	4%	-3%	?	23µM*
COc1cc(/C=N/NC(=Nc2ccc(C)cc2)c2nc3ccccc3s2)ccc1O	-9%	8%	14µM*	16µM*
CCOc1ccccc1NC(=O)C1CCCCN1S(=O)(=O)c1ccc(F)cc1 (centres undefined)	-1%	-3%	-28%	21µM*
N#Cc1nc(-c2cccs2)oc1N1CCN(Cc2ccccc2)CC1	25µM*	11%	?	?
COc1ccccc1-c1cc2c(c3c1ccn3C)C1CCC2C1 (centres undefined)	5%	·	?	?
NS(=O)(=O)c1ccc(NC(=O)/C=C/c2ccccc2[N+](=O)[O-])cc1	·	0%	4%	-17%
COc1ccccc1CNc1nc(NCCOc2ccccc2Cl)c2sccc2n1	?	·	10µM*	12µM*
O=C(Nc1ccc(F)cc1)Nc1nnc([C@@H]2C[C@H](O)[C@@H](CO)O2)s1	-1%	·	-10%	-6%
c1csc(-c2nc(NCC3CCCO3)c3ccccc3n2)c1 (centres undefined)	-20%	0%[96 µM]	?	?
Oc1cccc2c(CC(O)c3c[nH]c4ccccc34)ccnc12 (centres undefined)	-3%	·	?	11µM*
CCCc1nc2ccccc2c(=O)n1/N=C/c1c(C)[nH]n(-c2ccc(C)cc2)c1=O	-1%	12%	21µM*	12µM*
N=c1n(Cc2ccccc2)c2ccccc2n1CC(O)c1ccco1 (centres undefined)	1%	3%	21µM*	23µM*
Cn1c(O)c(C2=c3ccccc3=NC2=O)[nH]c1=S	-14%	0%	-20%	-23%
